Measurements as given in PubChem BioAssay (Tox21).
A number with no mark means an inactive call. Records with an inconclusive call do not appear. Entries that show only a call come without a potency. Active and inactive are the calls of the source. Calls follow the shape of the full dose curve.

Target: Acetylcholinesterase (Homo sapiens) (UniProt P22303)
Assay: Acetylcholinesterase (AChE) small molecule antagonists: colormetric cell-based qHTS assay (AID 1347395); also: nearly all actives have a fitted effect of over 30% in size
Details: SH-SY5Y cells AChE activity, colorimetric (Ellman); series mostly up to 115 µM
Summary of the method: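 Cells (SH-SY5Y, 2,000 per well) are seeded and left overnight at 37 C. Compound is added for 30 min, then DTNB and acetylthiocholine for a further 90 min at 37 C before absorbance-based thiocholine detection.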
Potency is read from the fitted curve at half-maximal effect.

Sequence of Acetylcholinesterase (Homo sapiens) (P22303 whole entry, looked up): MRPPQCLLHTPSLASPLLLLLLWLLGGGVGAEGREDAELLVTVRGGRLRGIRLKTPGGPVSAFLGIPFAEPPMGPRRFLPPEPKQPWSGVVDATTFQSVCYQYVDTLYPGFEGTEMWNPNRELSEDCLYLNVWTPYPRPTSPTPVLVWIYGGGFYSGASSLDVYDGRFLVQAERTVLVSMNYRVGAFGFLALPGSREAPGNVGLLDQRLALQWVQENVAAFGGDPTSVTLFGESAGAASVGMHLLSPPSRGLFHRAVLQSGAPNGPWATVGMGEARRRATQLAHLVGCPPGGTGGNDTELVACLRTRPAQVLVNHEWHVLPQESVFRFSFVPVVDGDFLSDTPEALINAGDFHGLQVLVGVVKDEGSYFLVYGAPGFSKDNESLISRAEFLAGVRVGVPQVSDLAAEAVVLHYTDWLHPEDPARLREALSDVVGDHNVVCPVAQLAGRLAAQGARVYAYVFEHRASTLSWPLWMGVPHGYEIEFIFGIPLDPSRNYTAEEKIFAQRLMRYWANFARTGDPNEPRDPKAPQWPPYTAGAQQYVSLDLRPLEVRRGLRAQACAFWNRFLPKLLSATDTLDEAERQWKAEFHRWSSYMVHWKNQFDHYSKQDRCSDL

| Structure (SMILES) | Potency | activity, negative = inhibition |
| --- | --- | --- |
| COc1ccc2c(c1)C(=O)N(CCc1ccc(S(=O)(=O)NC(=O)NC3CCCCC3)cc1)C(=O)C2(C)C | inactive |  |
| CCN(CC)CCOc1ccc(C(O)(Cc2ccc(Cl)cc2)c2ccc(C)cc2)cc1 (configuration not stated) | inactive |  |
| Cc1cc(O)c2c(O)c3c(O)cccc3cc2c1 | inactive |  |
| CN(C)CC[C@@H](c1ccc(Br)cc1)c1ccccn1 | inactive |  |
| COc1cc(-c2nc(NC(=O)c3cc4cc(C)cc(C)c4n3CC(=O)O)sc2CCC2CCCCC2)c(OC)cc1Cl | inactive |  |
| CC(C)c1ccc(C#N)cc1 | inactive |  |
| CC(CN=Cc1ccccc1O)N=Cc1ccccc1O (configuration not stated) | inactive |  |
| CN1CCCC(n2nc(Cc3ccc(Cl)cc3)c3ccccc3c2=O)CC1 (configuration not stated) | 17.4 µM (active) |  |
| COC(=O)C(C)(C)C | inactive |  |
| FC(F)OC(Cl)C(F)(F)F (configuration not stated) | inactive |  |
| CN1CCCN=C1/C=C/c1cccs1 | 15.5 µM (active) |  |
| COc1ccc(CCC(=O)c2c(O)cc(O[C@@H]3O[C@H](CO)[C@@H](O)[C@H](O)[C@H]3O[C@@H]3O[C@@H](C)[C@H](O)[C@@H](O)[C@H]3O)cc2O)cc1O | inactive |  |
| C[C@@H]1C[C@H]2[C@@H]3CCC4=CC(=O)C=C[C@]4(C)[C@@]3(F)[C@@H](O)C[C@]2(C)[C@@]1(O)C(=O)CO | inactive |  |
| CC(C)(O)c1ccc(C(C)(C)O)cc1 | inactive |  |
| CC(=O)c1ccc2c(c1)Cc1ccccc1-2 | inactive |  |
| c1csc(SSc2cccs2)c1 | inactive |  |
| C=CC(=O)NCOCC(C)C | inactive |  |
| CS(C)=O | inactive |  |
| O=C1c2ccccc2C(=O)C1(O)O | inactive |  |
| CCCCCCCC/C=C\CCCCCCCCCCCC(=O)O | inactive |  |

| Structure (SMILES) | Potency | activity, negative = inhibition |
| --- | --- | --- |
| CCCCCCCCCCCCCCCC/C=C/C1CC(=O)OC1=O (configuration not stated) | inactive |  |
| O=S(O)CO | inactive |  |
| Clc1cc(Cl)c2c(c1)N=C1CCCCCN1C2 | 0.776 µM (active) |  |
| CCOC(=O)c1ccc(C#Cc2ccc3c(c2)C(C)(C)CCS3)nc1 | inactive |  |
| OCc1cc(C(O)CNCCCCCCOCCCCc2ccccc2)ccc1O (configuration not stated) | inactive |  |
| Cc1ccsc1/C=C/C1=NCCCN1C | 17.4 µM (active) |  |
| COc1cc(OC)nc(NC(=O)NS(=O)(=O)Nc2ccccc2C(=O)N(C)C)n1 | inactive |  |
| CC/C=C\CCCCCCCCCCOC(C)=O | inactive |  |
| COc1cc2nc(Cl)nc(N)c2cc1OC | inactive |  |
| CC(C)(C)NCC(O)COc1ccc(NC(=O)NC2CCCCC2)cc1 (configuration not stated) | inactive |  |
| Cc1occc(=O)c1OC(=O)C(C)C | inactive |  |
| OCCCc1cccnc1 | inactive |  |
| CCCCOc1cc(C(=O)OCCN(CC)CC)ccc1N | inactive |  |
| Clc1cccnc1 | inactive |  |
| O=[N+]([O-])C1(Br)COCOC1 | inactive |  |
| CCCCN1C=CN(C)C1 |  | 0.291% [at 23.6 µM] |
| CCOCCOC(=O)/C=C/c1ccc(OC)cc1 | inactive |  |
| COc1ccccc1OCC(O)CN1CCN(CC(=O)Nc2c(C)cccc2C)CC1 (configuration not stated) | inactive |  |
| CC(C)=CCCC(C)O (configuration not stated) | inactive |  |

Target: Acetylcholinesterase (Homo sapiens) (UniProt P22303)
Assay: Acetylcholinesterase (AChE) small molecule antagonists: enzyme-based qHTS assay (AID 1347397); also: nearly all actives have a fitted effect of over 55% in size
Details: Potency: AChE enzyme activity inhibition; outcome: AChE enzyme activity inhibition; series mostly up to 115 µM
Summary of the method: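 Recombinant human AChE (50 mU/mL) preincubated with compound 30 min at room temperature; acetylthiocholine plus DTNB then added, and thiocholine formation read colorimetrically after 10 min at room temperature. DMSO served as vehicle control.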

| Structure (SMILES) | Potency | activity change, negative = inhibition |
| --- | --- | --- |
| COc1ccc2c(c1)C(=O)N(CCc1ccc(S(=O)(=O)NC(=O)NC3CCCCC3)cc1)C(=O)C2(C)C | inactive |  |
| CCN(CC)CCOc1ccc(C(O)(Cc2ccc(Cl)cc2)c2ccc(C)cc2)cc1 (configuration not stated) | inactive |  |
| Cc1cc(O)c2c(O)c3c(O)cccc3cc2c1 | inactive |  |
| CN(C)CC[C@@H](c1ccc(Br)cc1)c1ccccn1 | inactive |  |
| COc1cc(-c2nc(NC(=O)c3cc4cc(C)cc(C)c4n3CC(=O)O)sc2CCC2CCCCC2)c(OC)cc1Cl | inactive |  |
| CC(C)c1ccc(C#N)cc1 | inactive |  |
| CC(CN=Cc1ccccc1O)N=Cc1ccccc1O (configuration not stated) | inactive |  |
| CN1CCCC(n2nc(Cc3ccc(Cl)cc3)c3ccccc3c2=O)CC1 (configuration not stated) | 27.5 µM (active) |  |
| COC(=O)C(C)(C)C | inactive |  |
| FC(F)OC(Cl)C(F)(F)F (configuration not stated) | inactive |  |
| COc1ccc(CCC(=O)c2c(O)cc(O[C@@H]3O[C@H](CO)[C@@H](O)[C@H](O)[C@H]3O[C@@H]3O[C@@H](C)[C@H](O)[C@@H](O)[C@H]3O)cc2O)cc1O | inactive |  |
| C[C@@H]1C[C@H]2[C@@H]3CCC4=CC(=O)C=C[C@]4(C)[C@@]3(F)[C@@H](O)C[C@]2(C)[C@@]1(O)C(=O)CO | inactive |  |
| CC(C)(O)c1ccc(C(C)(C)O)cc1 | inactive |  |
| CC(=O)c1ccc2c(c1)Cc1ccccc1-2 | inactive |  |
| c1csc(SSc2cccs2)c1 | inactive |  |
| C=CC(=O)NCOCC(C)C | inactive |  |
| CS(C)=O | inactive |  |
| O=C1c2ccccc2C(=O)C1(O)O | inactive |  |
| CCCCCCCC/C=C\CCCCCCCCCCCC(=O)O | inactive |  |

| Structure (SMILES) | Potency | activity change, negative = inhibition |
| --- | --- | --- |
| CCCCCCCCCCCCCCCC/C=C/C1CC(=O)OC1=O (configuration not stated) | inactive |  |
| O=S(O)CO | inactive |  |
| Clc1cc(Cl)c2c(c1)N=C1CCCCCN1C2 | 0.871 µM (active) |  |
| CCOC(=O)c1ccc(C#Cc2ccc3c(c2)C(C)(C)CCS3)nc1 | inactive |  |
| OCc1cc(C(O)CNCCCCCCOCCCCc2ccccc2)ccc1O (configuration not stated) | inactive |  |
| Cc1ccsc1/C=C/C1=NCCCN1C | inactive |  |
| COc1cc(OC)nc(NC(=O)NS(=O)(=O)Nc2ccccc2C(=O)N(C)C)n1 | inactive |  |
| CC/C=C\CCCCCCCCCCOC(C)=O | inactive |  |
| COc1cc2nc(Cl)nc(N)c2cc1OC | inactive |  |
| CC(C)(C)NCC(O)COc1ccc(NC(=O)NC2CCCCC2)cc1 (configuration not stated) | inactive |  |
| Cc1occc(=O)c1OC(=O)C(C)C | inactive |  |
| OCCCc1cccnc1 | inactive |  |
| CCCCOc1cc(C(=O)OCCN(CC)CC)ccc1N | inactive |  |
| Clc1cccnc1 | inactive |  |
| O=[N+]([O-])C1(Br)COCOC1 | inactive |  |
| CCCCN1C=CN(C)C1 |  | 1.48% [at 23.6 µM] |
| CCOCCOC(=O)/C=C/c1ccc(OC)cc1 | inactive |  |
| COc1ccccc1OCC(O)CN1CCN(CC(=O)Nc2c(C)cccc2C)CC1 (configuration not stated) | inactive |  |
| CC(C)=CCCC(C)O (configuration not stated) | inactive |  |
